Results on seven molecules are retold here after PubChem BioAssay (Tox21).

Test [1] deals with Thyrotropin receptor (Homo sapiens) (UniProt P16473). The experiment in a line: qHTS assay to identify small molecule agonists of the thyroid stimulating hormone receptor (TSHR) signaling pathway (AID 1224843; calls by dose curve; further: nearly all actives have a fitted effect of over 45% in size). In short, it runs like this:
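TSHR-HEK293 cells in agonist mode, 30 min room-temperature step, then cAMP measured by competitive HTRF (cAMP-d2 with anti-cAMP cryptate) after 1 h at room temperature. Tested at 15 concentrations in triplicate.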
(In qHTS, concentration-response curves come from the screen itself.)

Test [2] can be described thus: qHTS assay to identify small molecule agonists of the hypoxia (HIF-1) signaling pathway - cell viability counter screen (AID 1224844; calls by dose curve; further: nearly all actives have a fitted effect of over 50% in size). The method in brief:
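HRE-bla ME-180 cells, 2,000/well in 0.5% dialyzed FBS medium, treated 17 h at 37C with compounds. Viability read in the same wells as the bla reporter, by CellTiter-Glo luminescence after 30 min at room temperature.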

A short description of test [3]: qHTS assay to identify small molecule agonists of H2AX (AID 1224845; active means well fitted activation curve with a large enough effect in the signal ratio in the repeat runs, not every such curve was filed as active; the % refers to the signal ratio; further: potency means the concentration at half of the fitted maximal effect). The method in brief:
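Wild-type CHO-K1 cells, plated overnight, exposed 3hr at 37C to 15 concentrations (0.76% DMSO final). Lysed, then HTRF anti-pH2AX (S139) cryptate and anti-H2AX-d2 antibodies, 24 hr room temperature; 665/620 nm emission read.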

A short description of test [4]: qHTS assay to identify small molecule agonists of the hypoxia (HIF-1) signaling pathway (AID 1224846; active means well fitted activation curve with a large enough effect in the signal ratio in the repeat runs, not every such curve was filed as active; the % refers to the signal ratio). The method in brief:
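HRE-bla ME-180 beta-lactamase reporter cells in medium with 0.5% dialyzed FBS, pre-incubated 5 h then exposed to compounds 17 h at 37C, 5% CO2; reporter induction read with CCF4-AM FRET substrate.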

Test [5] in a line: qHTS assay to identify small molecule agonists of H2AX - cell viability counter screen (AID 1224847; calls by dose curve; further: top concentration of the series differs between compounds; nearly all actives have a fitted effect of over 30% in size). In short, it runs like this: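 Cytotoxicity counter screen in wild-type CHO-K1 cells: a 3 hr compound treatment at 37C across 15 concentrations, followed by CellTiter-Glo luminescence to gauge viable cells.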
Test [6] is described as follows: qHTS assay to identify small molecule antagonists of the estrogen related receptor (ERR) signaling pathway from Tox21 library (AID 1224848). Further: nearly all actives have a fitted effect of over 50% in size. In short, it runs like this: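 ERR reporter cell line (from NTP) seeded 2,000 cells/well, rested 6 h at 37 C/5% CO2, then pin-dosed with compounds in DMSO. After 18 h at 37 C, ONE-Glo added; luminescence read after 30 min at room temperature.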

The nature of test [7]: qHTS assay to identify small molecule agonists of the estrogen related receptor (ERR) signaling pathway from Tox21 library (AID 1224849; calls by dose curve; further: nearly all actives have a fitted effect of over 15% in size). The following applies: ERR reporter cell line, ONE-Glo luciferase, 18 h; at 92.4 µM (top of the series). In short, it runs like this:
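ERR reporter cells (NTP line) pre-incubated 6 hours at 37 C, then exposed to compounds for 18 hours at 37 C. ONE-Glo luciferase luminescence was read after 30 minutes at room temperature.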

The nature of test [8]: qHTS RealTime-Glo MT Cell Viability Assay in HepG2 cells - 24 hour (AID 1224867). Further: nearly all actives have a fitted effect of over 50% in size. In short, it runs like this:
(§1)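 Real-time, nonlytic viability: 600 HepG2 cells/well mixed with NanoLuc enzyme plus prosubstrate; 5 h settle, compound (DMSO) added by pintool; luminescence monitored over 40 h at 37 C.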

Test [9] is described as follows: qHTS RealTime-Glo MT Cell Viability Assay in HEK293 cells - 32 hour (AID 1224868). Further: top concentration of the series differs between compounds; nearly all actives have a fitted effect of over 50% in size. The method in brief: (§2)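 Cells + reagent dispensed (600 cells/well, HEK293) → 5 h at 37 C/5% CO2 → 23 nL compound in DMSO pinned → 40 h at 37 C → luminescence read at 0, 8, 16, 24, 32, 40 h.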
A short description of test [10]: A CellTox Green Cytotoxicity Assay to monitor cytotoxicity in HEK293 cells - 0 hour (AID 1224869). Further: nearly all actives have a fitted effect of over 50% in size. The method in brief:
(§3)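 HEK293 cells, 600/well, were preincubated 5 hours and then exposed to compounds at 37 C for up to 40 hours. A cell-impermeant cyanine dye staining dead-cell DNA was read by fluorescence at 0, 8, 16, 24, 32 and 40 h time points.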

Test [11] can be described thus: qHTS RealTime-Glo MT Cell Viability Assay in HepG2 cells - 40 hour (AID 1224870). Further: nearly all actives have a fitted effect of over 50% in size. The method in brief: (§4)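 HepG2 cells (600/well) mixed with RealTime-Glo MT reagent, settled 5 h at 37 C/5% CO2 before compound addition. Nonlytic NanoLuc luminescence from viable-cell prosubstrate reduction read repeatedly during 40 h treatment at 37 C.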
Test [12] is described as follows: A CellTox Green Cytotoxicity Assay to monitor cytotoxicity in HEK293 cells - 40 hour (AID 1224871). Further: nearly all actives have a fitted effect of over 45% in size. The method in brief:
as §3

The nature of test [13]: qHTS RealTime-Glo MT Cell Viability Assay in HEK293 cells - 16 hour (AID 1224872). The method in brief:
as §2

Test [14] in a line: qHTS RealTime-Glo MT Cell Viability Assay in HepG2 cells - 8 hour (AID 1224873). Further: nearly all actives have a fitted effect of over 55% in size. The method in brief: as §4
Test [15] can be described thus: qHTS RealTime-Glo MT Cell Viability Assay in HEK293 cells - 40 hour (AID 1224874). Further: nearly all actives have a fitted effect of over 50% in size. The following applies: RealTime-Glo luminescence; max response: stronger effect = lower value. In short, it runs like this:
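600 cells/well were plated with the nonlytic NanoLuc/prosubstrate reagent, pre-incubated 5 h, then given 23 nL of compound in DMSO. Incubation at 37 C for 40 h, with luminescence from viable-cell-reduced substrate read repeatedly from 0 h.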

A short description of test [16]: A CellTox Green Cytotoxicity Assay to monitor cytotoxicity in HEK293 cells - 24 hour (AID 1224875). Further: nearly all actives have a fitted effect of over 45% in size. The method in brief:
as §3

Test [17] in a line: A CellTox Green Cytotoxicity Assay to monitor cytotoxicity in HepG2 cells - 16 hour (AID 1224876). Further: nearly all actives have a fitted effect of over 45% in size. In short, it runs like this: (§5)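 HepG2 cells, 600/well, preincubated 5 h with CellTox Green dye, then exposed to Tox21 compounds in DMSO at 37 C for up to 40 h. Dead-cell DNA fluorescence read at the indicated time point.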
Test [18] in a line: qHTS RealTime-Glo MT Cell Viability Assay in HepG2 cells - 32 hour (AID 1224877). Further: nearly all actives have a fitted effect of over 55% in size. In short, it runs like this: as §1
A short description of test [19]: A CellTox Green Cytotoxicity Assay to monitor cytotoxicity in HepG2 cells - 40 hour (AID 1224879). Further: nearly all actives have a fitted effect of over 40% in size. Further: potency means the concentration at half of the fitted maximal effect. The method in brief:
as §5

Test [20] in a line: A CellTox Green Cytotoxicity Assay to monitor cytotoxicity in HepG2 cells - 24 hour (AID 1224878). Further: nearly all actives have a fitted effect of over 45% in size. The method in brief: as §5

Several values for one entry are separate records, joined by “and”; a condition that tells them apart may be missing. Equal values may be shown once. Inconclusive results are not listed. Some structures have more than one record in an assay (separate samples or runs), and their calls can disagree. Activity calls are given as the source filed them. Unless noted, the call rests on the fitted dose curve; in most records, active means well fitted curve in the direction sought with a large enough effect in the repeat runs; inconclusive means weak or mixed curves; inactive means no such curve, though single readings can be large; an effect the other way counts as inactive or inconclusive.
On the % scale 0 is the no-effect control and ±100 the full control effect.

Chain of Thyrotropin receptor (Homo sapiens) (P16473 whole entry, looked up): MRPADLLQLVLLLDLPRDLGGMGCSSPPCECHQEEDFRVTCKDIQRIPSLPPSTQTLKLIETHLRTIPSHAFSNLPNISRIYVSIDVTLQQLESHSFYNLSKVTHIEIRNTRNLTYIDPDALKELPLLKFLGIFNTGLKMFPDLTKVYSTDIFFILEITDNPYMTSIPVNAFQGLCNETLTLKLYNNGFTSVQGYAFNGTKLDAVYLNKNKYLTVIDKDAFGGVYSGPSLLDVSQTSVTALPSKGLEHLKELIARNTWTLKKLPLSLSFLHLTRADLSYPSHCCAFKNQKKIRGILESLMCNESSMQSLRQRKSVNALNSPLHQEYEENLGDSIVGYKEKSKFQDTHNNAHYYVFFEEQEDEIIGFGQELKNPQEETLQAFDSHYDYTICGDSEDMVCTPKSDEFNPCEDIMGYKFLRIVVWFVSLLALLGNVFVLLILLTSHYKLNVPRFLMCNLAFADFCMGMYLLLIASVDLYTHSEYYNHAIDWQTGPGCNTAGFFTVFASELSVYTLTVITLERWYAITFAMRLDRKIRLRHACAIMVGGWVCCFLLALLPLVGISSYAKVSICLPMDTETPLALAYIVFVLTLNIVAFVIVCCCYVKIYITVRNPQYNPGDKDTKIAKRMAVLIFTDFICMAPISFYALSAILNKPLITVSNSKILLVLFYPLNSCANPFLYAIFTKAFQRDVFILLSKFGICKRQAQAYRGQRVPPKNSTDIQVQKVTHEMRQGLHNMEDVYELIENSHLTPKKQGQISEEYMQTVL

With `OCCCCO`, the Potency result in test [1], in test [2], in test [3], in test [5], in test [6] and in test [9] was “inactive” throughout. Also, the Potency entry in test [10], in test [12], in [16], in [17] and in [19] was “inactive” each time. For the same molecule, the call in [4], in test [8], in [11], in [13], in [14] and in test [18] was inactive. Further, in [7], the activity change, positive = activation is 2.81% (inactive) and 0.133% (inactive). In test [15], the max response was 2.32% (inactive) and 1.82% (inactive).
Turning to `Oc1ccc(Cl)cc1`, the Potency result in [1], in test [2], in test [3], in test [5], in [9] and in [10] was “inactive” throughout. For the same molecule, the Potency result in [12], in [16], in test [17] and in [19] was “inactive” in each case. Besides, the molecule was called inactive in [4], in test [8], in [11], in [13], in [14] and in test [18]. Moreover, the max response in test [15] is 3.34% (inactive) and 1.68% (inactive) and 3.82% (inactive).
With `Cc1ccc(O)c(C)c1`, the Potency result in test [1], in test [2], in [3], in [6], in [9] and in test [10] was “inactive” throughout. The Potency entry in test [12], in [16], in test [17], in test [20] and in [19] was “inactive” throughout. For the same molecule, the call in test [4], in [8], in [11], in test [13], in test [14] and in test [18] was inactive. In addition, the activity change, positive = activation in test [7] was -0.712% (inactive) and 11.3% (inactive).
As for `N#CN=C(N)N`, the Potency entry in test [1], in test [2], in test [3], in test [9], in test [10] and in test [12] was “inactive” throughout. Further, the Potency entry in test [16], in test [17] and in test [19] was “inactive” in each case. Moreover, the outcome in test [4], in [8], in [11], in test [13], in test [14] and in test [18] was inactive. In test [15], the max response was 1.89% (inactive) and 5.69% (inactive).
With `CNC(=O)Oc1cccc2ccccc12`, the Potency result in test [1], in test [2], in [9], in test [10], in test [12] and in test [16] was “inactive” throughout. In addition, the Potency entry in [17], in test [20] and in [19] was “inactive” in each case. Further, in test [3], the Potency is 99.8 µM (active) and inactive. The result in test [4], in [8], in [11], in test [13], in test [14] and in [18] was inactive. The max response in test [15] is -29.1% (inactive) and -20.7% (inactive) and -13.7% (inactive).
With `Sc1ccccc1`, the Potency result in [1], in test [2], in test [3], in [5], in test [9] and in test [10] was “inactive” in each case. Besides, the Potency result in test [12], in test [16] and in [17] was “inactive” throughout. In addition, the molecule was called inactive in test [4], in test [8], in test [11], in test [13], in [14] and in [18]. In test [19], the Potency result was “inactive and 43.6 µM (active)”.
`OCC(O)CCl` (stereo not given): the Potency entry in [1], in test [2], in test [3], in [5], in test [9] and in test [10] was “inactive” in each case. Further, the Potency entry in test [12], in test [16], in test [17], in [20] and in test [19] was “inactive” throughout. Besides, the molecule was called inactive in [4], in test [8], in [11], in test [13], in [14] and in test [18].
